In PubChem BioAssay (Tox21):
Records with an inconclusive call do not appear. Activity calls are given as the source filed them. Unless noted, the call rests on the fitted dose curve; in most records, active means well fitted curve in the direction sought with a large enough effect in the repeat runs; inconclusive means weak or mixed curves; inactive means no such curve, though single readings can be large; an effect the other way counts as inactive or inconclusive.

What was measured:
[1] = qHTS assay for small molecule agonists of the p53 signaling pathway (AID 651631; calls by dose curve; further: nearly all actives have a fitted effect of over 15% in size)
How it was run: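 HCT-116 cells carrying a stable p53 response element–beta-lactamase reporter were plated, rested 5 h at 37 °C, then exposed to compound in DMSO for 16 h at 37 °C; reporter activity was read as FRET substrate fluorescence after 2 h at room temperature.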

[2] = qHTS assay for small molecules that induce genotoxicity in human embryonic kidney cells expressing luciferase-tagged ATAD5 (AID 651632); further: nearly all actives have a fitted effect of over 15% in size
How it was run: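 Luminescence read-out: after 16 hr compound exposure at 37C, ATAD5-luciferase HEK293T cells received Amplite, 30 min RT, then CCD imaging. A rise in signal marks genotoxic stress.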

[3] = qHTS assay for small molecule agonists of the p53 signaling pathway - cell viability (AID 651633; calls by dose curve; further: series mostly up to about 83 µM; nearly all actives have a fitted effect of over 30% in size)
How it was run: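 Viability counter-read: CellTiter-Glo luminescence (30 min, room temperature) in the same p53RE-bla plates. These plates had been exposed to compounds for 16 h at 37 C.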

[4] = qHTS assay for small molecules that induce genotoxicity in human embryonic kidney cells expressing luciferase-tagged ATAD5 - cell viability (AID 651634; calls by dose curve; further: nearly all actives have a fitted effect of over 25% in size)
How it was run: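 HEK293T ATAD5-luc cells, 2,000/well; compound 15.5 hr, 37C/5% CO2; CellTiter-Fluor 30 min, 37C; fluorescence read.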

[5] = qHTS assay for small molecule disruptors of the mitochondrial membrane potential - cell viability (AID 720634; calls by dose curve;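 further: human HepG2 liver cancer cells; series mostly up to about 83 µM; nearly all actives have a fitted effect of over 20% in size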)
How it was run: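 Luminescence from CellTiter-Glo (ATP content) gave viability in HepG2 cells, read in the same wells as the MMP dye assay after 1 hr compound exposure at 37 C.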

[6] = qHTS assay for small molecule disruptors of the mitochondrial membrane potential (AID 720635)
How it was run: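 Mitochondrial membrane potential tracked with Mito-MPS dye, red aggregates (ex 540/em 590 nm) against green monomers (ex 490/em 535 nm). Compound treatment 1 hr at 37C, dye 30 min in HepG2.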

[7] = qHTS assay to test for compound auto fluorescence at 590 nm (red) in HepG2 cells (AID 720674)
How it was run: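 We screened compounds on adherent HepG2 cells, incubating them for an hour at 37 C in 5% CO2 before reading emission at 590 nm under 540 nm excitation; values reflect equivalence to Rose Bengal sodium fluorescence.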

[8] = qHTS assay to test for compound auto fluorescence at 535 nm (green) in HepG2 cells (AID 720675)
[9] = qHTS assay to test for compound auto fluorescence at 460 nm (blue) in HEK293 cells (AID 720678)
How it was run: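 After cell attachment (4-5 hr, 37C), compounds were pinned onto HEK293 monolayers in 10% dialyzed FBS medium. The blue channel (405/460 nm) was read following overnight culture. Equivalency was calculated against triamterene.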

[10] = qHTS assay to test for compound auto fluorescence at 590 nm (red) in HEK293 cells (AID 720679)
How it was run: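 Plates of HEK293 cells (10% dialyzed FBS) are treated with 23 nL compound or DMSO vehicle after a 4-5 hr attachment period, incubated overnight at 37C, and read for red fluorescence at 540/590nm.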

[11] = qHTS assay to test for compound auto fluorescence at 535 nm (green) in HEK293 cells (AID 720680)
[12] = qHTS assay to test for compound auto fluorescence at 460 nm (blue) in HEK293 cell free culture (AID 720681)
How it was run: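 Blue fluorescence (Ex 405/Em 460 nm, triamterene-equivalent) was read immediately after pin transfer of compound or DMSO into medium (DMEM, 10% FBS) without cells.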

[13] = qHTS assay to test for compound auto fluorescence at 535 nm (green) in HEK293 cell free culture (AID 720682)
How it was run: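 Read-out: 485/535 nm fluorescence intensity, calibrated against fluorescein. Medium only (DMEM + 10% FBS, no cells); test compound or DMSO vehicle added by pintool before plate reading.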

[14] = qHTS assay to test for compound auto fluorescence at 590 nm (red) in HepG2 cell free culture (AID 720684)
How it was run: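 Cell-free; medium MEM + 10% FBS; compound or DMSO added by pintool; read Ex 540/Em 590 nm; Rose Bengal sodium as red reference fluorophore.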

[15] = qHTS assay to test for compound auto fluorescence at 460 nm (blue) in HepG2 cell free culture (AID 720685)
How it was run: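 Cell-free plates of MEM plus 10% FBS received 23 nL compound or DMSO vehicle; blue-channel (405/460 nm) intensity scored against triamterene as reference fluorophore.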

[16] = qHTS assay to test for compound auto fluorescence at 535 nm (green) in HepG2 cell free culture (AID 720686)
[17] = qHTS assay to test for compound auto fluorescence at 460 nm (blue) in HepG2 cells (AID 720687)
How it was run: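 Blue-channel autofluorescence (Ex/Em 405/460 nm, triamterene-equivalent) was measured after 1 hr compound exposure at 37 C, 5% CO2. Cells were HepG2, plated overnight at 37 C in MEM plus 10% FBS.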

[18] = target: Glucocorticoid receptor (Homo sapiens) (UniProt P04150); experiment: qHTS assay to identify small molecule agonists of the glucocorticoid receptor (GR) signaling pathway (AID 720691; active means well fitted activation curve with a large enough effect in the signal ratio in the repeat runs, not every such curve was filed as active; the % refers to the signal ratio)
Sequence of Glucocorticoid receptor (Homo sapiens) (P04150 whole entry, looked up): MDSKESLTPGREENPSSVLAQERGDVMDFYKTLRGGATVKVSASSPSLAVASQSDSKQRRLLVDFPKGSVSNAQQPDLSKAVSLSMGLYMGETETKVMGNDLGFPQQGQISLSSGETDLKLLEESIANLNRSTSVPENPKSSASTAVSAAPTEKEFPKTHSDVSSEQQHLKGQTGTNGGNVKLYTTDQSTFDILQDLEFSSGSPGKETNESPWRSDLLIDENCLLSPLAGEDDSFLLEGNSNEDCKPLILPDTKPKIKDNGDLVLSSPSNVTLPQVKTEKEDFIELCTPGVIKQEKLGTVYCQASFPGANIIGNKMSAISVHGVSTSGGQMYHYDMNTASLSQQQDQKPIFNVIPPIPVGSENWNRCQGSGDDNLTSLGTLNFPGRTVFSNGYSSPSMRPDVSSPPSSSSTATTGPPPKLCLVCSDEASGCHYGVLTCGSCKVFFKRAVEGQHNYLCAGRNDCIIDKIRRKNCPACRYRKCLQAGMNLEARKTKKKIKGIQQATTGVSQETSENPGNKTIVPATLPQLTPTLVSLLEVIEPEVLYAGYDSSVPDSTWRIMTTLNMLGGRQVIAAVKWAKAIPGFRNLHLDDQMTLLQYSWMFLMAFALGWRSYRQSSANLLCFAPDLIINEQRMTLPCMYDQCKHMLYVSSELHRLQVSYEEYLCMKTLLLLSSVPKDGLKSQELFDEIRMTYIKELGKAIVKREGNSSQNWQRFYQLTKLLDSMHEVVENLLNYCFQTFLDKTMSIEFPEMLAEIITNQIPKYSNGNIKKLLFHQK
How it was run: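 HeLa GR-bla reporter line; cells pre-incubated 4 h, compound in DMSO 18 h at 37 C; LiveBLAzer B/G FRET substrate 2 h RT; fluorescence intensity read-out.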

[19] = target: Glucocorticoid receptor (Homo sapiens) (UniProt P04150); experiment: qHTS assay to identify small molecule antagonists of the glucocorticoid receptor (GR) signaling pathway (AID 720692; active means well fitted inhibition curve with a large enough effect in the signal ratio in the repeat runs, not every such curve was filed as active; the % refers to the signal ratio)
How it was run: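 Read-out: beta-lactamase FRET substrate fluorescence, 2 h at room temperature, in HeLa cells stably carrying a GRE-driven bla reporter. Compounds were co-incubated with 5 nM dexamethasone agonist (final) for 18 h at 37 C.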

[20] = qHTS assay to test for compound auto fluorescence at 590 nm (red) in HEK293 cell free culture (AID 720683)
How it was run: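 Red-channel autofluorescence of compounds in culture medium (DMEM, 10% FBS), no cells, measured at 540/590 nm. Rose Bengal sodium is the reference fluorophore for equivalence.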

Measured: Potency

ClCCl
not listed: [20]
inactive: all other assays above

CC(=O)Oc1cc2c(s1)CCN(C(C(=O)C1CC1)c1ccccc1F)C2 (stereo not drawn)
not listed: [19]
inactive: all other assays above

OC[C@@H](O)[C@@H](O)CO
not listed: [19]
inactive: all other assays above

CCCCCCCC
inactive: all assays above

OC[C@H]1O[C@H](O[C@H]2O[C@H](CO)[C@@H](O)[C@H](O)[C@H]2O)[C@H](O)[C@@H](O)[C@@H]1O
not listed: [9]
inactive: all other assays above

C=CCn1c(=O)n(CC=C)c(=O)n(CC=C)c1=O
not listed: [7] | [19]
inactive: all other assays above

CCCCCc1ccc(Cl)cc1
not listed: [9]
inactive: all other assays above
